Assay outcomes: PubChem, National Center for Advancing Translational Sciences (NCATS)
Shown are actives, neighbours in structure and some others; about 7.4% of the full set was active somewhere.
NPC1 prom act – qHTS Assay for NPC1 Promoter Activators | Huh7 NPC1 promoter luciferase reporter, 24 h | Potency, µM (doses to about 9.22 µM), inactives show top-dose activation, most hits filed as activators | 320,000 tested, 2.4% active; further: % of control where 0% means no effect; nearly all actives have a fitted effect of over 60% in size
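Luminescence from an NPC1 promoter-driven luciferase reporter in stably transfected Huh7 cells was measured after 24 h compound treatment at 37 °C, followed by 10 min ambient incubation with luciferase detection reagent.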
SMN2 splice enh – qHTS Assay for Enhancers of SMN2 Splice Variant Expression | HEK293 SMN2-luciferase splicing reporter, luminescence, 30-36 h | Potency, µM (titrated, usually from 46.1 µM), inactives show at the highest dose activity change, positive = activation, hits mostly activators | 210,000 tested, 2.8% active | AID 1458, 2008; further: % of control where 0% means no effect; nearly all actives have a fitted effect of over 55% in size
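HEK293 cells carry an SMN2 minigene-luciferase reporter in which exon 7 inclusion puts luciferase in frame. Cells were seeded at 2000 cells/well, attached for 10-12 hours, then exposed to compounds for 30-36 hours at 37C before ONE-Glo luminescence.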
Rab9 promoter act – qHTS Assay for Rab9 Promoter Activators | Potency, µM (top dose mostly 9.22 µM), for the others: at the top dose activation, negative = inhibition, usual class: activators | 320,000 tested, 2.8% active | Huh7 Rab9 promoter-luciferase reporter, luminescence, 24 h; further: % of control where 0% means no effect; nearly all actives have a fitted effect of over 60% in size
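Using Huh7 cells stably transfected with Rab9 promoter–luciferase, compounds were incubated 24 h at 37 °C, 5% CO2; luciferase luminescence was read 10 min after reagent addition.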
FLuc modulator – qHTS profiling assay for firefly luciferase inhibitor/activator using purifed enzyme and Km concentrations of substrates (counterscreen for miR-21 project) | purified FLuc, Km substrates, luminescence inhibition | Luciferin 4-monooxygenase (Photinus pyralis), P08659 | 360,000 tested, 6.9% active | Potency, µM (titrated, usually from 57.5 µM), for inactives: top-dose activity change, negative = inhibition, hits mostly inhibitors;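 further: plate controls were vehicle for no effect and reference inhibitor for full effect; nearly all actives have a fitted effect of over 55% in size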
Target sequence (P08659 whole entry, looked up): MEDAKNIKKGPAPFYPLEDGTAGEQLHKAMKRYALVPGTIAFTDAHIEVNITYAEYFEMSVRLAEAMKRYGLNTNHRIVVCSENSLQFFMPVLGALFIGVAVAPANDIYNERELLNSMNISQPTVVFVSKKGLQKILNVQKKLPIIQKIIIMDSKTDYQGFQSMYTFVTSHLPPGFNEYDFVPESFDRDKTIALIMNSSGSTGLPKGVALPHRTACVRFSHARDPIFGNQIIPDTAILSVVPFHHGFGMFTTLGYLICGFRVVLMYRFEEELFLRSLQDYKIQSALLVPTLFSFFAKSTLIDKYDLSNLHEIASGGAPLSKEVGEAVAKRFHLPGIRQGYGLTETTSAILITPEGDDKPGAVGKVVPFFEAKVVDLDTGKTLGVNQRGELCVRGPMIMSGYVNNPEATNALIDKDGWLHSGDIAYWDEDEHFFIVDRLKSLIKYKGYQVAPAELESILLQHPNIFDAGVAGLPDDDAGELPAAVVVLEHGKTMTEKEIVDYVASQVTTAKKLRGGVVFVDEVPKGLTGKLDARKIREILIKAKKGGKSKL
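Biochemical qHTS of compounds, final roughly 60 µM downward over six points, against 10 nM purified firefly luciferase using Km concentrations of substrates (10 uM D-luciferin, 10 uM ATP) in Tris acetate pH 7.5 buffer; luminescence output.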
ELG1 genotoxic – qHTS screen for small molecules that induce genotoxicity in human embryonic kidney (HEK293T) cells expressing luciferase-tagged ELG1; HEK293T ELG1-luciferase reporter, luminescence, 16 h; 330,000 tested, 1.3% active; AID 504466, 2011; Potency, µM (top dose mostly 46 µM), for the others: at the top dose activity change, positive = activation, actives largely listed as activators; further: % of control where 0% means no effect; nearly all actives have a fitted effect of over 60% in size
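16 hr compound incubation (37 °C, 5% CO2) of HEK293T cells carrying luciferase-tagged ELG1; luciferase then measured by ONE-Glo luminescence after 30 min at RT.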
The depositor's hits bear a star; ? = inconclusive; / = not tested or not shown; [ ] = dose if it differs, or a comment. The call rests on the fitted dose curve; in most records, active means well fitted curve in the direction sought with a large enough effect; inconclusive means small, poorly fitted or top-dose-only effect, or another doubt; inactive means no such curve, though single readings can be large; an effect the other way counts as inactive or inconclusive. Potency means the concentration at half of the fitted maximal effect.

SMILES | NPC1 prom act | SMN2 splice enh | Rab9 promoter act | FLuc modulator | ELG1 genotoxic
CC(C)(C)C(=O)Nc1ccc(-c2cnco2)cc1 | 20.6% | / | 18.0% | 16.9µM* | 14.1%
COc1cc2c(cc1NC(=O)COC(=O)Cn1cnc3ccccc31)oc1ccccc12 | 28.2% | 23.6% | ? | 19µM* | 23.1µM*
COc1ccc(NC(=S)Nc2ncccc2C)cc1OC | ? | 35.5µM* | ? | ? | ?
CC(=O)Nc1ccc2oc(C)nc2c1 | 0.4% | / | 1.5% | -1.9% | -1.2%
Cc1csc(N/N=C/c2ccccc2F)n1 | 11.6% | / | 3.5% | 6.01µM* | ?
O=C(CCc1nc2ccccc2[nH]1)Nc1ccc2c(c1)OCCO2 | 0.8% | -9.7% | -0.6% | -16.3% | -2.4%
CCc1ccc(C(=O)N/N=C(\C)c2ccncc2)s1 | 3.55µM* | / | 3.16µM* | 16.9µM* | ?
O=C(COc1ccc2ccccc2c1Br)N1CCN(c2ccccn2)CC1 | -4.3% | -35.9% | -2.5% | -10.4% | -5.4%
COc1ccc(-c2cnnc(N/N=C/c3ccc(O)cc3)n2)cc1 | 0.3% | 26.8% | 18.3% | 1.69µM* | ?
C/C(=N\NC(=O)c1cc(-c2ccc(C)s2)[nH]n1)c1ccco1 | 23.0% | 11.2µM* | 27.9% | 21.3µM* | 14.1%
COc1ccc(OC)c(NC(=O)Nc2nnc(N3CCC(C)CC3)s2)c1 | -0.2% | -9.7% | -2.9% | 23.9µM* | 3.2%
CCCCNc1c(N)n(CCCC)c(=O)[nH]c1=O | -9.9% | -5.4% | 8.5% | 0.4% | 1.6%
COc1cccc(NC(=O)c2oc3ccccc3c2NC(=O)c2ccc(OC(C)C)cc2)c1 | / | 9.6% | / | 2.69µM* | /
O=c1nc2c(-c3cccc(Br)c3)n[nH]n2c2ccccc12 | ? | / | 3.55µM* | 4.78µM* | ?
N#Cc1ccccc1NC(=O)C(=O)NCC(c1cccnc1)N1CCc2ccccc21 (stereo unspecified) | / | / | / | -1.8% | /
Cc1ccc(C(=O)N=c2sccn2C)cc1S(=O)(=O)N1CCOCC1 | 3.98µM* | / | 1.41µM* | ? | ?
COc1ccccc1CCNC(=O)CN1C(=O)c2ccccc2S1(=O)=O | 13.3% | / | 13.3% | ? | 1.0%
O=C(CSc1nc2ccccc2s1)CSc1nc2ccccc2s1 | 6.3% | 19.0% | -3.9% | -2.1% | 1.6%
COc1ccc(CC(=O)NCCC(C)C)cc1S(=O)(=O)N1CCOCC1 | -4.3% | -4.5% | -0.1% | -1.8% | -0.3%
Cc1ccccc1/C=C1\SC(=S)N(/N=C/c2cc([N+](=O)[O-])ccc2O)C1=O | -2.2% | 26.4% | -3.1% | ? | 9.4%
COc1cccc(CNC(=O)Cn2ccc3cc(S(=O)(=O)N4CCCCCC4)ccc32)c1OC | -5.6% | / | 3.6% | 1.4% | -10.2%
CN1CCN(c2ccc(NC(=O)C(C)(c3ccccc3)c3ccccc3)cc2)CC1 | -5.2% | / | -0.3% | 1.4% | -3.0%
O=[N+]([O-])c1ccc(N=Nc2ccc(O)cc2O)cc1 | 1.1% | -16.4% | 13.1% | 6.01µM* | 10.1%
COCCNC(=O)c1ccc(Cl)c(Cl)c1 | -0.4% | -2.6% | 3.0% | -0.8% | 0.3%
Cc1cc(NS(=O)(=O)c2ccc(NC(=O)COc3ccc(Br)cc3C)cc2)no1 | / | -11.3% | / | 21.3µM* | /
SMILES | NPC1 prom act | SMN2 splice enh | Rab9 promoter act | FLuc modulator | ELG1 genotoxic
O=C(/C=C/c1cccc(Cl)c1)NCc1cccs1 | 9.6% | -2.3% | 8.1% | ? | 1.5%
O=C(CNC(=O)c1ccco1)NCC(=O)OCc1ccc(Cl)cc1Cl | -3.5% | / | -13.6% | -10.0% | -1.1%
CC(=O)Nc1ccc(NC(=O)/C(Cl)=C/c2ccccc2)cc1 | 23.3% | -6.0% | ? | 10.7µM* | -0.7%
CCN(CC)C(=O)N1c2ccccc2C=Cc2ccccc21 | -3.9% | 3.98µM* | 5.4% | 1.0% | -10.3%
Cc1nn(-c2ccccc2)c(N)c1N=O | -3.7% | / | -2.7% | 5.2% | 7.1%
CCCCC/C=C\C[C@@H]1O[C@H]1C(O)/C=C\C/C=C\CCCC(=O)O (stereo partly specified) | / | 2.0% | / | / | /
